Measurements as given in PubChem BioAssay (Tox21).
Records with an inconclusive call do not appear. Unmarked numbers belong to inactive results. Calls of active or inactive are those of the source. The call rests on the fitted dose curve; in most records, active means well fitted inhibition curve with a large enough effect in the repeat runs; inconclusive means weak or mixed curves; inactive means flat fitted curve, though single readings scatter.
On the % scale 0 is the no-effect control and ±100 the full control effect.

The molecules below were run against Luciferin 4-monooxygenase (Photinus pyralis) (UniProt P08659) (assay: qHTS assay to identify small molecule inhibitors of firefly luciferase (AID 1224835; further: nearly all actives have a fitted effect of over 25% in size)). Conditions: purified P. pyralis luciferase, luminescence inhibition; series mostly up to 115 µM; activity change, negative = inhibition: at the top concentration.
Chain of Luciferin 4-monooxygenase (Photinus pyralis) (P08659 whole entry, looked up): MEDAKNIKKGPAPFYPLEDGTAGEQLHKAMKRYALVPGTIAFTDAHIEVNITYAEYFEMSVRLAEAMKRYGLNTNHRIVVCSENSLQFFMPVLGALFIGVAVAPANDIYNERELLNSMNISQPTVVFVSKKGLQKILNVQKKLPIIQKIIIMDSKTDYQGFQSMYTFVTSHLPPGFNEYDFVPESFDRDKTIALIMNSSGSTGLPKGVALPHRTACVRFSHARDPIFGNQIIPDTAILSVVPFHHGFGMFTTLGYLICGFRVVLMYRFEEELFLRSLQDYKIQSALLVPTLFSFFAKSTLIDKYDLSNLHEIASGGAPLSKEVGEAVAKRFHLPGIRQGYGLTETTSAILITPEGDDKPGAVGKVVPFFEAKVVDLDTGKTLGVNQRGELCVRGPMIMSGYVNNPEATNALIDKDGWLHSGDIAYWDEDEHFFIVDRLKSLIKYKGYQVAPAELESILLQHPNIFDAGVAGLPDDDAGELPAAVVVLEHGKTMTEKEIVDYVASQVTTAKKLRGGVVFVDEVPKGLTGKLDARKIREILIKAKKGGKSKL
Text: U.S. Tox21 Program National Center for Advancing Translational Sciences [NCATS] NIH Chemical Genomics Center [NCGC] U.S. Environmental Protection Agency [EPA] National Institutes of Environmental Health Sciences [NIEHS] National Toxicology Program [NTP] U.S. Food and Drug Administration [FDA] Tox21 Assay Overview: Firefly (Photinus pyralis) luciferase is one of the most commonly used transcriptional reporters. Firefly luciferase reporter-gene assays are generally considered one of the most sensitive assay types (Wood, 1995; Wood, 1998). However, it was initially observed, in 1991, by Thompson et al., that compounds that resemble the substrates of firefly luciferase (FLuc) can act as competitive inhibitors of the enzyme, and that these compounds, upon interaction with luciferase in the cell, can actually stabilize the protein and increase its half-life. Previous profiling work by other groups to determine the prevalence of compounds that affect FLuc enzymatic activity (PubChem AID 411) identified that ~3% of the MLSMR library (then at ~72K) inhibited FLuc. […] Thus the Tox21 10K library is profiled for activity against FLuc using a biochemical assay of purified FLuc and KM concentrations of FLuc substrates (D-luciferin and ATP).
These assay plates were then treated with 23nL of compound or DMSO using a Kalypsys pin tool, which allows for delivery of a 6-point interplate titration of each compound to the assay plate (quantitative HTS.) 1 uL of firefly luciferase mix (containing 50 mM Tris acetate, pH 7.6, 0.04 uM P. pyralis luciferase, 0.01% Tween, 0.05% BSA and dH2O) was then delivered by FRD to each well. Luciferase activity was then measured using a ViewLux CCD imager.
`CCN(CC)CC(=O)Nc1c(C)cccc1C(=O)OC` was tested, and the “activity change, negative = inhibition” value was -3.88% [at 52.9 µM].
In the case of `COC(=O)CC(C(C)=O)C(=O)OC` (stereo not given), the “activity change, negative = inhibition” value is reported as 3.11%.
With `CC(C)C(O)C(C)(C)CO` (stereo not given) the “activity change, negative = inhibition” value was 3.86%.
For `CC1CCC(C(C)CS)CC1S` (stereo not given), the “activity change, negative = inhibition” value was -2.69%.
`CCCCCCCC(=O)Oc1c(Br)cc(C#N)cc1Br` was tested, and the “activity change, negative = inhibition” value was 1.77%.
With `O=C(NS(=O)(=O)/C=C/c1ccccc1)c1ccc(F)cc1Cl` the “activity change, negative = inhibition” value was 1.99%.
In the case of `CCOC(=O)N1CCC(Nc2ccc(Cl)cc2N)CC1`, the “activity change, negative = inhibition” value is reported as -0.341% [at 52.9 µM].
With `O=C(O)CCC(=O)c1ccc(-c2ccccc2)cc1` the Potency was 6.92 µM (active).
In the case of `Oc1cccc2[nH]ccc12`, the “activity change, negative = inhibition” value is reported as 5.65% [at 52.9 µM].
`O=C1CC[C@@H](C(=O)O)N1` was tested, and the “activity change, negative = inhibition” value was -0.363% [at 52.9 µM].
`CNc1c2c(nn1C)CCCC2` was tested, and the “activity change, negative = inhibition” value was -4.1% [at 52.9 µM].
With `CCOC(=O)c1ccc(NC(=O)CN2CCCCC2)cc1` the “activity change, negative = inhibition” value was 0.885% [at 52.9 µM].
For `O=C1c2ccccc2C(=O)c2c(O)ccc(O)c21`, the “activity change, negative = inhibition” value was -9.86%.
In the case of `CCC(CO)(CO)[N+](=O)[O-]`, the “activity change, negative = inhibition” value is reported as -4.35%.
In the case of `CC(C)CC(O)CC(C)C`, the “activity change, negative = inhibition” value is reported as 0.634%.
`C[C@@H]1[C@H](O)[C@@H](C)/C=C/C=C\C=C\C=C\C=C\C=C\C=C\[C@H](O[C@@H]2O[C@H](C)[C@@H](O)[C@H](N)[C@@H]2O)C[C@@H]2O[C@](O)(C[C@@H](O)C[C@@H](O)[C@H](O)CC[C@@H](O)C[C@@H](O)CC(=O)O[C@H]1C)C[C@H](O)[C@H]2C(=O)O` (stereo in doubt) was tested, and the “activity change, negative = inhibition” value was 1.02%.
In the case of `SCCc1cnccn1`, the “activity change, negative = inhibition” value is reported as -3.37%.
In the case of `CC(C)(O)c1coc(S(=O)(=O)NC(=O)Nc2c3c(cc4c2CCC4)CCC3)c1`, the “activity change, negative = inhibition” value is reported as 1.84%.
For `CCN(Cc1cccc(S(=O)(=O)O)c1)c1ccc(C(=C2C=CC(=[N+](CC)Cc3cccc(S(=O)(=O)O)c3)C=C2)c2ccc(O)cc2S(=O)(=O)[O-])cc1`, the Potency was 10.8 µM (active).
For `CCCCCCCC/C=C\CCCCCCCC(=O)OCCO`, the “activity change, negative = inhibition” value was 3.36%.
`CC(CO)(CO)C(=O)O` was tested, and the “activity change, negative = inhibition” value was -1.17%.
`CCC1CCC(CCC(=O)O)C1` (stereo not given) was tested, and the “activity change, negative = inhibition” value was 0.178%.
`O=S(=O)(Cl)c1c(Cl)cccc1Cl` was tested, and the “activity change, negative = inhibition” value was -2.66%.
In the case of `Oc1ccc2c(c1)Cc1ccccc1-2`, the Potency is reported as 31.7 µM (active).
With `CC(=O)C(C)=O` the “activity change, negative = inhibition” value was 2.28%.
For `C=CCOC(=O)COCCC(C)C`, the “activity change, negative = inhibition” value was -6.15%.
With `N[C@@H](Cc1cc(I)c(O)c(I)c1)C(=O)O` the “activity change, negative = inhibition” value was 0.667% [at 52.9 µM].
`O=C(NC(Cc1cc(=O)[nH]c2ccccc12)C(=O)O)c1ccc(Cl)cc1` (stereo not given) was tested, and the “activity change, negative = inhibition” value was 1.87% [at 52.9 µM].
For `CC1CCc2nccnc21` (stereo not given), the “activity change, negative = inhibition” value was 2.51%.
For `O=C(O)CCS`, the “activity change, negative = inhibition” value was 2.32%.
For `CCCCCCC(CO)CCCC` (stereo not given), the “activity change, negative = inhibition” value was 1.01%.
In the case of `CN1CCCN(C(c2ccccc2)c2ccc(Cl)cc2)CC1` (stereo not given), the “activity change, negative = inhibition” value is reported as 1.15% [at 52.9 µM].
For `FC(F)(F)C(F)(F)C(F)(F)C(F)(F)CCI`, the “activity change, negative = inhibition” value was -0.548% [at 52.9 µM].
With `COc1cc(NC(C)CCCN)c2ncccc2c1` (stereo not given) the “activity change, negative = inhibition” value was 5.84% [at 52.9 µM].
In the case of `CCSC(=O)N(CC)CC`, the “activity change, negative = inhibition” value is reported as 2.58%.
In the case of `CC(=O)c1ccc[nH]1`, the “activity change, negative = inhibition” value is reported as 1.04%.
In the case of `Cc1ccc2c(c1[N+](=O)[O-])C(=O)c1ccccc1C2=O`, the “activity change, negative = inhibition” value is reported as 1.37% [at 52.9 µM].
`CC[C@H]1OC(=O)[C@H](C)[C@@H](O[C@H]2C[C@@](C)(OC)[C@@H](O)[C@H](C)O2)[C@H](C)[C@@H](O[C@@H]2O[C@H](C)C[C@H](N(C)C)[C@H]2O)[C@](C)(O)C[C@@H](C)C(=O)[C@H](C)[C@@H](O)[C@]1(C)O` was tested, and the “activity change, negative = inhibition” value was 0.711% [at 52.9 µM].
In the case of `CCN(CC)c1ccc(C(=C2C=CC(=[N+](CC)CC)C=C2)c2ccc(S(=O)(=O)O)cc2S(=O)(=O)[O-])cc1`, the Potency is reported as 8.94 µM (active).
With `Cc1c(C2(c3cc(Br)c(O)c(Br)c3C)OS(=O)(=O)c3ccccc32)cc(Br)c(O)c1Br` the Potency was 8.67 µM (active).
